Rows were chosen to be rich in hits. Some 2.7% of all compounds tested hit in one or more screens of this group.
NadD block – blocks S. aureus nicotinate mononucleotide adenylyltransferase; purified NadD enzyme, colorimetric absorbance read-out; inhibition, % at 20 µM; 360,000 tested, 0.78% active; in the data active = inhibition above about 26%
TAG inh – triacylglycerol accumulation inhibition. H9c2 cells, Nile Red lipid (TAG) fluorescence; cells loaded with 200 µM oleic acid. inhibition, % at 12.5 µM. 230,000 tested, 0.66% active;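 active = pattern-corrected inhibition of lipid staining of at least 50% with the nuclear-stain viability signal not falling by more than 50%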
aDG glyco act – alpha-DG glycosylation activation; Pro5-aDG cells, alpha-DG glycosylation AlphaScreen (IIH6); 0% Pro5, 100% B10-LARGE cell signal; activation, % at 10 µM; 360,000 tested, 0.22% active;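 active = activation of at least 8% versus controls, or a plate z-score of at least 8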;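 also: Pro5 are CHO cells carrying HIG-tagged alpha-DG that lacks glycosylation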
MPTP inh – blocks calcium-induced mitochondrial swelling | isolated mouse mitochondria, Ca2+ swelling absorbance, 30 min | inhibition, % at 10 µM | 360,000 tested, 1.4% active;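 active = inhibition of 50% or more, scaled per plate between neutral and stimulator controls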
NadD conf – confirmation of Staphylococcus aureus NadD inhibitors | 2,000 tested, 13% active | purified S. aureus NadD, colorimetric enzyme assay | inhibition, % at 20 µM | AID 624309 | shares compounds with NadD block; in the data active = inhibition mostly above about 42%, no sharp cut-off; inactive = mostly below about 42%
Large screens that a line does not name were inactive (follow-up assays come after a bar, where shown).

CC1(C)Cc2c(C#N)c(N3CCN(C(=O)c4ccccc4)CC3)nc(-c3ccco3)c2CS1	NadD block 43 | NadD conf inactive
Cc1ccc(N2C(=O)C3N=NN(CC(=O)N4N=C(c5ccccc5)CC4c4ccccc4)C3C2=O)cc1 (configuration not stated)	NadD block 43 | NadD conf inactive
COc1ccccc1NC(=O)C1=C(C)NC(SCC(=O)c2ccccc2)=C(C#N)C1c1ccco1 (configuration not stated)	NadD block 36
COc1ccccc1Cc1c(-c2ccccc2)nc2ccc(Cl)cn12	none (no result: TAG inh)
CC(C)C[C@H]1CN(CCCC[C@@H]2CNC(=O)C(=O)N2CCc2ccccc2)C(=O)C(=O)N1Cc1ccccc1	none (no result: TAG inh)
COC(=O)c1ccc(Cn2c(C)c(C(=O)NCc3cccc([N+](=O)[O-])c3)sc2=O)o1	none
Cc1ccc(S(=O)(=O)N2CCC(C(N)=O)CC2)cc1[N+](=O)[O-]	none
CCn1c2ccccc2c2cc(NC(=O)COC(=O)c3cc(S(N)(=O)=O)c(Cl)cc3Cl)ccc21	NadD block 40.6 | NadD conf inactive
CCOCCOC(=O)c1[nH]c2c(c1C)C(=O)CC(c1ccccc1)C2 (configuration not stated)	aDG glyco act 2.2 (no result: TAG inh)
N#CC1(NC(=O)CSc2nnc(Nc3ccccc3F)s2)CCCC1	none
O=C(NCc1nc2ccccc2[nH]1)C1=C[C@H](c2csc3ccccc23)C[C@H](OCc2ccc(CO)cc2)O1	NadD block 32 (no result: TAG inh) | NadD conf inactive
O=C(Nc1ccc(S(=O)(=O)Nc2nccs2)cc1)c1ccc(N2C(=O)c3ccccc3C2=O)cc1	NadD block 62 (no result: TAG inh) | NadD conf inactive
CCn1c(COc2ccc(Cl)cc2)nnc1SCC(=O)Nc1ccc2c(c1)OCCO2	none (no result: TAG inh)
Cc1cccnc1C(NC(=O)C1CCN(Cc2ccc(Oc3ccccc3)cc2)CC1)c1ccccc1 (configuration not stated)	none
CCCCS(=O)(=O)/C=C\C=C/S(=O)(=O)CCCC	TAG inh 88
CC1=C(C(=O)NC2CCCc3c2cnn3-c2cccc(C)c2C)OCCO1 (configuration not stated)	none
Cc1ccc(N2CSC3=C(C#N)C(c4cccs4)CC(=O)N3C2)cc1 (configuration not stated)	NadD block 31 | NadD conf inactive
O=C(N=Nc1c(O)[nH]c2ccc(Cl)cc12)c1cc(-c2cccs2)nc2ccccc12	NadD block 33.5 (no result: TAG inh)
COc1ccc(Cn2c(C)nc3c(c2=O)c2nc4ccccc4nc2n3Cc2ccco2)cc1	NadD block 38 | NadD conf inactive
O=C(C=Cc1cccc(O)c1)c1ccccc1O	none
CCN1CCN(CCCNC(=O)CCc2nc(-c3ccc(OC)cc3)no2)CC1	none (no result: TAG inh)
C[C@@H]1CN([C@H](C)CO)S(=O)(=O)c2ccc(Br)cc2O[C@H]1CN(C)C(=O)C1CC1	none
N#C/C(=C\c1cn(-c2ccccc2)nc1-c1cc2ccccc2o1)c1nc2ccccc2[nH]1	NadD block 29 (no result: TAG inh) | NadD conf inactive
CCCCNC(=S)Nc1ccc(F)cc1	none
COc1ccc2cc3[n+](cc2c1O)CCc1cc2c(cc1-3)OCO2	NadD block 41 (no result: TAG inh) | NadD conf inactive
O=C(COC(=O)c1ccc(NS(=O)(=O)c2cccs2)cc1)NCc1ccco1	NadD block 30 | NadD conf inactive
Cc1ccc(Cc2nnc(SCC(=O)Nc3ccccc3Cl)[nH]c2=O)cc1	none
COC(=O)Cc1ccc(NC(=O)c2ccc(C(C)(C)C)cc2)cc1	TAG inh 72.5
CCOc1ccc2nc(SCC(=O)c3ccc(C)s3)sc2c1	none
N#CC1=C(N)n2c(s/c(=C\c3cccs3)c2=O)=C(C#N)C1c1cccs1 (configuration not stated)	NadD block 49 (no result: TAG inh) | NadD conf inactive
CCC1=NN2C(=N)/C(=C\c3cccn3-c3ccc(Cl)cc3)C(=O)N=C2S1	none
CCCc1ccc(-c2cc(C(=O)N/N=C/c3ccc([N+](=O)[O-])o3)c3ccccc3n2)cc1	NadD block 33.9 | NadD conf inactive
Cc1cccc(-c2nc3c(c(SCC(=O)N4CCOCC4)n2)COC(C)(C)C3)c1	none (no result: TAG inh)
O=C(N/N=C/c1ccc2c(c1)OCO2)c1sc2cccc(Cl)c2c1Cl	NadD block 30 | NadD conf inactive
COc1ccc2cc(C(C)C(=O)Nc3cccc(S(=O)(=O)N(C)C)c3)ccc2c1 (configuration not stated)	none (no result: TAG inh)
